Here are results for 31 compounds from PubChem BioAssay (NCATS).

Structures are written as SMILES. Inconclusive results are not listed. Values without a mark were called inactive. Calls follow the shape of the dose curve; as a rule, active = well fitted inhibition curve with a large enough effect; inconclusive = small, poorly fitted or top-dose-only effect; inactive = flat fitted curve, though single readings scatter. Where a SMILES comes first, the peptide text is derived from it. Bridges are numbered along the chain shown (N, C = ends). [ ]: non-standard residue; d: D form. Orn = NCCC[C@H](N)C(=O)O; Mpa = O=C(O)CCS
% is scaled to controls: 0 for no effect and ±100 for the full control effect.

The test system of the assay is KB-3-1. Kind of assay: Cytotoxic Profiling of Annotated Libraries Using Quantitative High-Throughput Screening (AID 1296008). Also: nearly all actives have a fitted effect of over 60% in size. Particulars: Five cell lines viability, CellTiter-Glo ATP luminescence, 48-72 h; max response: hits give low values. In outline:
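Cytotoxicity was measured as CellTiter-Glo ATP luminescence, read after 10 min at room temperature. Compound treatment of the cells lasted 48 or 72 hr at 37 degrees Celsius in a qHTS format.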
Regarding `CCCCOC(=O)C(=O)Nc1cccc(-c2nn[nH]n2)c1`, the max response was -17%.
For the compound `CC[C@H]1OC(=O)[C@H](C)[C@@H](O[C@H]2C[C@@](C)(OC)[C@@H](O)[C@H](C)O2)[C@H](C)[C@@H](O[C@@H]2O[C@H](C)C[C@H](N(C)C)[C@H]2O)[C@](C)(O)C[C@@H](C)[C@@H]2N[C@@H](COCCOC)O[C@@H]([C@H]2C)[C@]1(C)O`, the max response is -15.7%.
For the compound `CN1CCN(C2=Nc3ccccc3Cc3ccccc32)CC1`, the max response was 2.98%.
For `NCCCNCCCCNC(=O)C(O)NC(=O)CCCCCCN=C(N)N` (stereo unspecified), the max response was -11.3%.
On to `O=C[C@H](O)[C@@H](O)[C@H](O)[C@H](O)CO`, for which the max response was -5.79%.
As for `O=S(O)CNc1ccc(S(=O)(=O)c2ccc(NCS(=O)O)cc2)cc1`, the max response is -17.8%.
`O=P(O)(O)OC(CO)CO`: the max response was 1.53%.
With `CCOc1ccc(C[C@H]2NC(=O)CCSSC[C@@H](C(=O)N3CCC[C@H]3C(=O)N[C@@H](CCCN)C(=O)NCC(N)=O)NC(=O)[C@H](CC(N)=O)NC(=O)[C@H]([C@@H](C)O)NC(=O)[C@H]([C@@H](C)CC)NC2=O)cc1` ([Mpa][dY](Et)ITNCP[Orn]G-NH2; disulfide 1-6), the max response is -2.06%.
For `CCC(C)C(C(=O)OCC[N+](C)(CC)CC)c1ccccc1` (stereo unspecified), the max response was -5.4%.
For `C[N+](C)(CCCCCC[N+](C)(C)C1c2ccccc2-c2ccccc21)C1c2ccccc2-c2ccccc21`, the max response is -17.2%.
For `CC1(S(=O)(=O)O)CC(=O)c2ccccc2C1=O` (stereo unspecified), the max response was 5.99%.
Take `C[C@H]1C[C@@H]2[C@H]([C@@H](O)C[C@@]3(C)[C@H]2CC[C@]3(O)C(=O)COC(=O)CCC(=O)O)[C@@]2(C)C=CC(=O)C=C12`: the max response is -6.8%.
With `O=C1O[C@H]2[C@H](O)[C@@H]1OC(O)[C@H]2O` (stereo partly specified), the max response is -7.29%.
The value for `CS(=O)(=O)Nc1cc2occ(NC=O)c(=O)c2cc1Oc1ccccc1` was 1.81%.
`CN(C(=O)CO)c1c(I)c(C(=O)NCC(O)CO)c(I)c(C(=O)NCC(O)CO)c1I` (stereo unspecified): the max response was 5.16%.
Take `Cc1[nH]cnc1C[C@H]1CCc2c(C)c3ccccc3n2C1=O`: the max response was -19%.
`CNC[C@@H]1CC[C@@H](N)[C@@H](O[C@H]2[C@H](O)[C@@H](O[C@H]3OC[C@](C)(O)[C@H](NC)[C@H]3O)[C@H](N)C[C@@H]2N)O1`: the max response was -26.6%.
Consider `CCC(=O)O`, for which the max response was -11.1%.
For the compound `CC(=O)O[C@H]1CC[C@@]2(C)C(=CC[C@H]3[C@@H]4CC[C@H](C(C)=O)[C@@]4(C)CC[C@@H]32)C1`, the max response is 2.35%.
For the compound `CCCCc1cc2c(=O)c(C(=O)OC)c[nH]c2cc1OCc1ccccc1`, the max response is -10.6%.
With `CN1CC(O)c2cc(N=NC(N)=O)c(O)cc21` (stereo unspecified), the max response is -10.6%.
Consider `OCC(O)COc1ccc(Cl)cc1` (stereo unspecified), for which the max response was -9.74%.
Then `CCN(CC)c1ccc(N=Nc2ccc(S(=O)(=O)N(C)C)cc2)c(S(=O)(=O)NCC[n+]2ccccc2)c1`, with -15.2%; and `O=C(O)[C@@H](O)[C@H](O)[C@H](O)[C@@H](O)C(=O)O` (tested in a mixture with another compound), with -0.35%.
For `OC(CN1CCCCC1)c1cc(-c2ccccc2)on1` (stereo unspecified), the max response was -12.7%.
Turning to `CCOC(=O)[C@H](CCc1ccccc1)N[C@H]1CCCN2CCC[C@@H](C(=O)O)N2C1=O`, the max response was 1.33%.
`CCC(C)(C)OC(=O)N[C@@H](Cc1c[nH]c2ccccc12)C(=O)N[C@@H](CCSC)C(=O)N[C@@H](CC(=O)O)C(=O)N[C@@H](Cc1ccccc1)C(N)=O`: the max response is 0.713%.
In the case of `C/C=C(/CC[C@@H](C)[C@H]1CC[C@H]2C3=CC[C@H]4[C@H](C)[C@@H](O)CC[C@]4(C)[C@H]3CC[C@]12C)C(C)C`, the max response was -22.1%.
In the case of `CN=C(NC)NCc1ccccc1`, the max response was -10.8%.
For the compound `C=CS(=O)(=O)O`, the max response is -7.41%.
As for `Cc1c(N)nc(C(CC(N)=O)NCC(N)C(N)=O)nc1C(=O)NC(C(=O)NC(C)C(O)C(C)C(=O)NC(C(=O)NCCc1nc(-c2nc(C(=O)NCCCN[C@@H](C)c3ccccc3)cs2)cs1)C(C)O)C(O[C@@H]1O[C@@H](CO)[C@@H](O)[C@H](O)[C@@H]1O[C@H]1O[C@H](CO)[C@@H](O)[C@H](OC(N)=O)[C@@H]1O)c1cnc[nH]1` (stereo partly specified), the max response was -0.767%.
